In PubChem BioAssay (EPA / NIEHS):
Some compounds were tested as several samples or in several runs, with calls that do not always agree. Calls of active or inactive are those of the source. Rule for the calls: active = hit-call score of the fitted dose curve at least 0.9, where 1 is the maximum; inactive = score below 0.9.

Assays:
[1] = read-out: C-C motif chemokine 2 (Homo sapiens) (UniProt P13500); assay: BSK_KF3CT_MCP1: BioMAP Diversity Plus: KF3CT Assay for Monocyte Chemoattractant Protein 1 (MCP1/CCL2) Biomarker Activity (AID 2283073); settings: primary human keratinocytes with fibroblasts; actives raise or lower the signal
Procedure, shortened: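 Human keratinocyte–foreskin fibroblast co-culture; MCP-1 measured by ELISA 24 h after dosing. Bidirectional fit vs DMSO; cytotoxicity tracked by SRB total protein in parallel cultures.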

[2] = read-out: Matrix Metallopeptidase 9 (MMP9), MMP9 (gene 4318); assay: BSK_KF3CT_MMP9: BioMAP Diversity Plus: KF3CT Assay for Matrix Metallopeptidase 9 (MMP9) Biomarker Activity (AID 2283074); settings: primary human keratinocytes with fibroblasts; actives raise or lower the signal
Procedure, shortened: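 MMP-9 quantified by ELISA after 24 h chemical treatment of primary human skin keratinocyte/fibroblast co-cultures; gain or loss fitted against DMSO, with parallel SRB staining (0.1% SRB, 560 nm) for overt cytotoxicity.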

[3] = read-out: urokinase plasminogen activator (uPA), PLAU (gene 5328); assay: BSK_KF3CT_uPA: BioMAP Diversity Plus: KF3CT Assay for urokinase plasminogen activator (uPA) Biomarker Activity (AID 2283075); settings: primary human keratinocytes with fibroblasts; actives raise or lower the signal
Procedure, shortened: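 ELISA read-out of uPA 24 h after dosing human skin keratinocytes co-cultured with foreskin fibroblasts. Signal change fitted both ways relative to DMSO; sulforhodamine B on parallel cultures marks overt cytotoxicity.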

CD40, CD40 (gene 958) [4] = assay: BSK_LPS_CD40: BioMAP Diversity Plus: LPS Assay for CD40 Biomarker Activity (AID 2283076); settings: primary human HUVEC with PBMC; actives raise or lower the signal
Procedure, shortened: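 HUVEC plus PBMC co-culture stimulated with LPS; CD40 quantified by ELISA 24 h after compound dosing. Fitting was bidirectional relative to DMSO. SRB staining of parallel cultures flagged overt cytotoxicity.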

[5] = read-out: E-selectin (Homo sapiens) (UniProt P16581); assay: BSK_LPS_Eselectin: BioMAP Diversity Plus: LPS Assay for Eselectin Biomarker Activity (AID 2283077); settings: primary human HUVEC with PBMC; actives raise or lower the signal
Procedure, shortened: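 Human umbilical vein endothelial cells co-cultured with PBMC under LPS stimulation; cell-surface E-selectin measured by ELISA 24 h after dosing. Change in either direction versus DMSO, with SRB total-protein staining in parallel cultures for cytotoxicity.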

[6] = read-out: Interleukin-8 (IL8), CXCL8 (gene 3576); assay: BSK_LPS_IL8: BioMAP Diversity Plus: LPS Assay for Interleukin-8 (IL8) Biomarker Activity (AID 2283078); settings: primary human HUVEC with PBMC; actives raise or lower the signal
Procedure, shortened: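 Human umbilical vein endothelial cells co-cultured with PBMC, LPS-stimulated, exposed to compound for 24 h. IL-8 quantified by ELISA; fitted in both directions against DMSO, with SRB total-protein staining of parallel cultures for cytotoxicity.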

[7] = BSK_LPS_SRB: Viability Assessment in the BioMAP Diversity Plus: LPS Assay (AID 2283079); settings: primary human HUVEC with PBMC;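 note: total protein by sulforhodamine B absorbance as a cytotoxicity measure; measured one day after compound addition; fitted in both directions against DMSO so loss or gain of signal counts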
Procedure, shortened: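 Co-culture of human umbilical vein endothelial cells and PBMC, read 24 h after dosing. Total protein by 0.1% SRB staining after 10% TCA fixation, absorbance at 560 nm; bidirectional fit against DMSO.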

[8] = read-out: Interleukin-1 alpha (IL1a), IL1A (gene 3552); assay: BSK_LPS_IL1a: BioMAP Diversity Plus: LPS Assay for Interleukin-1 alpha (IL1a) Biomarker Activity (AID 2283080); settings: primary human HUVEC with PBMC; actives raise or lower the signal
Procedure, shortened: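 Human umbilical vein endothelial cells co-cultured with PBMC and stimulated with LPS; IL-1a measured by ELISA 24 h after dosing. Bidirectional fitting against DMSO; cytotoxicity checked by SRB staining in parallel cultures.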

[9] = read-out: Monocyte Chemoattractant Protein-1 (MCP1), CCL2 (gene 6347); assay: BSK_LPS_MCP1: BioMAP Diversity Plus: LPS Assay for Monocyte Chemoattractant Protein-1 (MCP1) Biomarker Activity (AID 2283081); settings: primary human HUVEC with PBMC; actives raise or lower the signal
Procedure, shortened: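 Human umbilical vein endothelial cells co-cultured with PBMC, LPS-stimulated; secreted MCP-1 measured by ELISA 24 h after compound addition. Bidirectional curve fitting against DMSO baseline; SRB total-protein staining in parallel cultures for cytotoxicity.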

[10] = BSK_LPS_PGE2: BioMAP Diversity Plus: LPS Assay for Prostaglandin E2 (PGE2) Biomarker Activity (AID 2283082); settings: primary human HUVEC with PBMC; actives raise or lower the signal
Procedure, shortened: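 Compounds were added to the LPS co-culture of endothelium and PBMC, and PGE2 was measured by ELISA after 24 h. Responses in either direction were fitted with DMSO as baseline.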

[11] = read-out: Macrophage colony-stimulating factor (MCSF), CSF1 (gene 1435); assay: BSK_LPS_MCSF: BioMAP Diversity Plus: LPS Assay for Macrophage colony-stimulating factor (MCSF) Biomarker Activity (AID 2283083); settings: primary human HUVEC with PBMC; actives raise or lower the signal
Procedure, shortened: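 HUVEC–PBMC co-culture, M-CSF measured by ELISA 24 h after chemical dosing. Fitted in both directions relative to DMSO as negative control; overt cytotoxicity assessed by SRB total-protein staining in parallel cultures.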

[12] = read-out: Tissue Factor, F3 (gene 2152); assay: BSK_LPS_TissueFactor: BioMAP Diversity Plus: LPS Assay for Tissue Factor Biomarker Activity (AID 2283084); settings: primary human HUVEC with PBMC; actives raise or lower the signal
Procedure, shortened: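 Human umbilical vein endothelial cells co-cultured with PBMC were dosed with compound. Cell-surface CD142 was measured by ELISA 24 h later. Activity was fitted bidirectionally against DMSO, with SRB total-protein staining in parallel cultures for cytotoxicity.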

[13] = read-out: Tumor necrosis factor (Homo sapiens) (UniProt P01375); assay: BSK_LPS_TNFa: BioMAP Diversity Plus: LPS Assay for Tumour Necrosis Factor alpha (TNFa) Biomarker Activity (AID 2283085); settings: primary human HUVEC with PBMC; actives raise or lower the signal;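 for AC50: TNFa protein level quantified by ELISA in the co-culture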
Procedure, shortened: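 Cells (umbilical vein endothelium plus peripheral blood mononuclear cells) were dosed with chemical, incubated 24 h, then TNFa was quantified by ELISA; values derive from bidirectional fitting with DMSO as baseline.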

[14] = read-out: Vascular cell adhesion molecule 1 (VCAM1), VCAM1 (gene 7412); assay: BSK_LPS_VCAM1: BioMAP Diversity Plus: LPS Assay for Vascular cell adhesion molecule 1 (VCAM1) Biomarker Activity (AID 2283086); settings: primary human HUVEC with PBMC; actives raise or lower the signal
Procedure, shortened: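 Cells are dosed in an LPS-stimulated endothelial/mononuclear co-culture and, after 24 h, VCAM-1 is quantified by ELISA. Activity in either direction is fitted relative to the DMSO negative control.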

CD40, CD40 (gene 958) [15] = assay: BSK_SAg_CD40: BioMAP Diversity Plus: SAg Assay for CD40 Biomarker Activity (AID 2283088); settings: primary human HUVEC with PBMC; actives raise or lower the signal
Procedure, shortened: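 HUVEC plus PBMC co-culture, superantigen-activated, with CD40 read by ELISA 24 h after dosing. Curves fitted in both directions against DMSO. Overt cytotoxicity checked by parallel SRB total-protein staining.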

CD69, CD69 (gene 969) = assay: BSK_SAg_CD69: BioMAP Diversity Plus: SAg Assay for CD69 Biomarker Activity (AID 2283089); settings: primary human HUVEC with PBMC; actives raise or lower the signal
Procedure, shortened: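 Primary human vascular co-culture (umbilical vein endothelium with peripheral blood mononuclear cells) exposed to test chemical for 24 h. CD69 levels quantified by fluorescence ELISA; DMSO served as negative control for bidirectional fitting.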

[16] = read-out: Monocyte Chemoattractant Protein-1 (MCP1), CCL2 (gene 6347); assay: BSK_SAg_MCP1: BioMAP Diversity Plus: SAg Assay for Monocyte Chemoattractant Protein-1 (MCP1) Biomarker Activity (AID 2283090); settings: primary human HUVEC with PBMC; actives raise or lower the signal
Procedure, shortened: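 Values derive from bidirectional fitting of ELISA-measured MCP1 against DMSO controls. Readings were taken 24 h after dosing human vascular endothelial cells co-cultured with peripheral blood mononuclear cells under superantigen stimulation.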

[17] = read-out: E-selectin (Homo sapiens) (UniProt P16581); assay: BSK_SAg_Eselectin: BioMAP Diversity Plus: SAg Assay for Eselectin Biomarker Activity (AID 2283091); settings: primary human HUVEC with PBMC; actives raise or lower the signal
Procedure, shortened: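 Human umbilical vein endothelial cells co-cultured with peripheral blood mononuclear cells, SAg system. E-selectin is measured by ELISA 24 h after dosing and fitted bidirectionally against DMSO. Cytotoxicity is checked by SRB staining of parallel cultures.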

[18] = read-out: Monokine induced gamma interferon (MIG), CXCL9 (gene 4283); assay: BSK_SAg_MIG: BioMAP Diversity Plus: SAg Assay for Monokine induced gamma interferon (MIG) Biomarker Activity (AID 2283092); settings: primary human HUVEC with PBMC; actives raise or lower the signal
Procedure, shortened: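 Endothelial cells and PBMC were co-cultured, exposed to test chemicals, and sampled 24 h later. MIG was measured by ELISA, and responses were fitted in both directions relative to DMSO.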

CD38, CD38 (gene 952) = assay: BSK_SAg_CD38: BioMAP Diversity Plus: SAg Assay for CD38 Biomarker Activity (AID 2283087); settings: primary human HUVEC with PBMC; actives raise or lower the signal
Procedure, shortened: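 CD38 quantified by ELISA (fluorescence) in a superantigen-activated endothelial cell–PBMC co-culture at 24 h post-dose. Activity fitted in both directions relative to DMSO; parallel SRB and Alamar Blue cytotoxicity read-outs.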

Measured: AC50

Sequence of E-selectin (Homo sapiens) (P16581 whole entry, looked up): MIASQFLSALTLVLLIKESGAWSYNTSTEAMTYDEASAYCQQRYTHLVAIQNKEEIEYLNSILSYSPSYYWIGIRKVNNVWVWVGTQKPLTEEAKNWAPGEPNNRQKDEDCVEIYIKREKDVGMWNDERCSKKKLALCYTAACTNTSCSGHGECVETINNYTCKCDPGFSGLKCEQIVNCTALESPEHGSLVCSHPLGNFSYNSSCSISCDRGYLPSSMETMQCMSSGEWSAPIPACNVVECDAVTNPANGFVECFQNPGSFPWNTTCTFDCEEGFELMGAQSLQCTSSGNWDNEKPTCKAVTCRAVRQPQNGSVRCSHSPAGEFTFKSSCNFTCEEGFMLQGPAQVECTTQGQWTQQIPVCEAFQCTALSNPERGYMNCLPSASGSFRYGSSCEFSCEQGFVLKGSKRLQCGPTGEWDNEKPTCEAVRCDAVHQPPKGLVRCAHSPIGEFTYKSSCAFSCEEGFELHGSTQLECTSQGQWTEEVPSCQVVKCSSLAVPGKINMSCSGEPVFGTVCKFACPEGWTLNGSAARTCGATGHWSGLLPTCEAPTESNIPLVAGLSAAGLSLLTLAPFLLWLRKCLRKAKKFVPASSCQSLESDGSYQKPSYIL
Sequence of Tumor necrosis factor (Homo sapiens) (P01375 whole entry, looked up): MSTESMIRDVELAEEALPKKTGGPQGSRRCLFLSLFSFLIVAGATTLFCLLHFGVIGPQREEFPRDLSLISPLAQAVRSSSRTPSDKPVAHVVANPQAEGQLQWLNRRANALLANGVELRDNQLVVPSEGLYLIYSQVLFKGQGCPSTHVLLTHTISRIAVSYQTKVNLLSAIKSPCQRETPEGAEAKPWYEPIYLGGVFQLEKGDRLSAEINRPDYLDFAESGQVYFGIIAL

CCCCCOC(C)=O
active: [13] 10.1 µM
not listed: CD38, CD38 (gene 952)
inactive: all other assays above

Cc1nc(-c2ccccn2)ncc1C(=O)Nn1cc(C)c2cc(F)ccc21
not listed: CD38, CD38 (gene 952)
inactive: all other assays above

FC(F)C(F)(F)COCC1CO1 (centres undefined)
not listed: [1]
inactive: all other assays above

O=S(=O)(O)CCC(F)(F)C(F)(F)C(F)(F)C(F)(F)C(F)(F)C(F)(F)F
active: [6] 22.5 µM
inactive: [2] | [3] | CD40, CD40 (gene 958) [4] | [5] | [6] | [7] | [8] | [9] | [10] | [11] | [12] | [13] | [14] | CD38, CD38 (gene 952) | CD40, CD40 (gene 958) [15] | CD69, CD69 (gene 969) | [16] | [17] | [18]

NC(=O)NN=Cc1ccc([N+](=O)[O-])o1
active: [14] 12.4 µM
not listed: CD38, CD38 (gene 952)
inactive: all other assays above

NCC(F)(F)C(F)(F)C(F)(F)C(F)(F)F
not listed: CD38, CD38 (gene 952)
inactive: all other assays above

OCC(CO)(CO)CO
not listed: CD38, CD38 (gene 952)
inactive: all other assays above
